According to paper PMC7862700, “An all-to-all approach to the identification of sequence-specific readers for epigenetic DNA modifications on cytosine”:

Experiments:
Assay in all cases: DAPPL (digital affinity profiling via proximity ligation, sequencing); 10 mM Tris-HCl pH 7.5, 50 mM NaCl, 1 mM DTT, 4% glycerol, room temperature, 30 min; GST-TFs on glutathione beads, 16-mer random dsDNA library, 0.1% formaldehyde crosslink after washing; high values mean tight binding
FLI1 = biological target: T1, FLI1 (Homo sapiens, UniProt Q01543 1-452); conditions: protein: recombinant; tags: N-terminal GST; dsDNA, one strand shown
T1 sequence: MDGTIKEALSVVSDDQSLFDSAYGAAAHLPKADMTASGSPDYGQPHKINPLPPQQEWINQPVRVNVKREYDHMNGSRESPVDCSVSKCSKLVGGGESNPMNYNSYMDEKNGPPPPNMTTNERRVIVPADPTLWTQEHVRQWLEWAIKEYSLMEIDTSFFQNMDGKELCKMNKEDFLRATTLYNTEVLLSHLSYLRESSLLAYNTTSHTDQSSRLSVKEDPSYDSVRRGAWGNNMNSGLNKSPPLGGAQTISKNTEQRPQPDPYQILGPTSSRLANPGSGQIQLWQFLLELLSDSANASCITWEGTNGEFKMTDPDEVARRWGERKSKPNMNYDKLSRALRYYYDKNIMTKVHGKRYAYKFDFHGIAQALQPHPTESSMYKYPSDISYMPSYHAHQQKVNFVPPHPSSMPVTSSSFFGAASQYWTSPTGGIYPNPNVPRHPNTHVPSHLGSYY
Procedure, shortened: (§1)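 After expression in yeast as GST fusions, human transcription factors were bound to glutathione beads, DNA-barcoded and mixed with a tag-only sample. The pools were incubated with 200 nmole of a 16-mer random double-stranded DNA library in Tris/NaCl/DTT/glycerol buffer (30 min, room temperature), washed and crosslinked with 0.1% formaldehyde. Proximity ligation with BsaI/T4 ligase ran for 1 h at 37 °C, before PCR amplification and sequencing on an Illumina NextSeq500. Binding signal is a hexamer's read frequency for a factor divided by its frequency for the tag-only sample.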

ERG = biological target: T2, ERG (Homo sapiens, UniProt P11308 1-479); conditions: protein: recombinant; tags: N-terminal GST; dsDNA, one strand shown
T2 sequence: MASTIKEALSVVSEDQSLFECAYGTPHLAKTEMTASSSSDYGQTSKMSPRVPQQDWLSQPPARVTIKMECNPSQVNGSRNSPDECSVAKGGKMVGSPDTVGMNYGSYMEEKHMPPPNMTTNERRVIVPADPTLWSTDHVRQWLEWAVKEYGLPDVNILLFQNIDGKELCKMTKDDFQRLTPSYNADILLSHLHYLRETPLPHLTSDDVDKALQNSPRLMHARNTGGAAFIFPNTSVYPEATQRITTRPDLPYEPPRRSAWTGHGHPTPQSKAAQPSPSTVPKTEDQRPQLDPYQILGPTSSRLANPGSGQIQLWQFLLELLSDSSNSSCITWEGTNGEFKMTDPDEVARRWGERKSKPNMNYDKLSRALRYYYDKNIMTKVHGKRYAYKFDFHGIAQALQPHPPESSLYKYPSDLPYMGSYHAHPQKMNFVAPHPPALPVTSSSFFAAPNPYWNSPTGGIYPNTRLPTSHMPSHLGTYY
Procedure, shortened: as §1

ELF1 = ELF1 (Homo sapiens, UniProt P32519 1-619); conditions: protein: recombinant; tags: N-terminal GST; dsDNA, one strand shown
Sequence of ELF1 (P32519 whole entry): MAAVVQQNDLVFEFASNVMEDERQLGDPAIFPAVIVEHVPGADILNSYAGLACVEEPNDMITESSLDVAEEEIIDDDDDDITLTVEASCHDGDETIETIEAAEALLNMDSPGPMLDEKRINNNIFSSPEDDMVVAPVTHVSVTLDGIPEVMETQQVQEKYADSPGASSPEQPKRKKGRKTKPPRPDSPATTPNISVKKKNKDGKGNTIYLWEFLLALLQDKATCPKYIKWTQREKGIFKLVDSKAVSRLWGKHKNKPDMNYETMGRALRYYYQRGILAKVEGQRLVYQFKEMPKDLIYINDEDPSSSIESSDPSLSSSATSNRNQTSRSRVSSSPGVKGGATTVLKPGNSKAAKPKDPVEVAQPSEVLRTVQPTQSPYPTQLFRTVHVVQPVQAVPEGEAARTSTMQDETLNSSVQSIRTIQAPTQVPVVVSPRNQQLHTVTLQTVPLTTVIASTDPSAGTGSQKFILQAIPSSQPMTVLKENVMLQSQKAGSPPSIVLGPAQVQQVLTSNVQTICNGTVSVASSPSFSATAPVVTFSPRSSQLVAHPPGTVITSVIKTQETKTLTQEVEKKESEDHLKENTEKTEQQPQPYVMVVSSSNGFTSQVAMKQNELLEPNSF
Procedure, shortened: as §1

EHF = biological target: T3, EHF (Homo sapiens, UniProt Q9NZC4 1-300); conditions: protein: recombinant; tags: N-terminal GST; dsDNA, one strand shown
T3 sequence: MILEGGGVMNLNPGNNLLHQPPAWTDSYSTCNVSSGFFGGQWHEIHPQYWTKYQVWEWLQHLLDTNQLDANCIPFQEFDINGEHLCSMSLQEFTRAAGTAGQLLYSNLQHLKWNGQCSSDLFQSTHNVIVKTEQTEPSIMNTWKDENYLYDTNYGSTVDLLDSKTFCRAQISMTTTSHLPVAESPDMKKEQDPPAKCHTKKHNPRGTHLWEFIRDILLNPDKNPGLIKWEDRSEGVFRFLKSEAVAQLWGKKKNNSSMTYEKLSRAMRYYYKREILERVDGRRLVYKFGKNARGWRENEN
Procedure, shortened: as §1

SPI1 = SPI1 (Homo sapiens, UniProt P17947 1-270); conditions: protein: recombinant; tags: N-terminal GST; dsDNA, one strand shown
Procedure, shortened: as §1

SPIB = SPIB (Homo sapiens, UniProt Q01892 1-262); conditions: protein: recombinant; tags: N-terminal GST; dsDNA, one strand shown
Sequence of SPIB (Q01892 whole entry): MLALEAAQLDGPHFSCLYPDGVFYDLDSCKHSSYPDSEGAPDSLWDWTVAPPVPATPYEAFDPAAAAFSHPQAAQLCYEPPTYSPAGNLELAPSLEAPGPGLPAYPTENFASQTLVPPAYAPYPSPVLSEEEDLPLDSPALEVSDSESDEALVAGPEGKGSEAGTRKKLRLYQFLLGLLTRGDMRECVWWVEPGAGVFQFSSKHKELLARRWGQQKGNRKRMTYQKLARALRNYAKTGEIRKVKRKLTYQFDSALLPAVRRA
Procedure, shortened: as §1

ETV5 = ETV5 (Homo sapiens, UniProt P41161 1-510); conditions: protein: recombinant; tags: N-terminal GST; dsDNA, one strand shown
Sequence of ETV5 (P41161 whole entry): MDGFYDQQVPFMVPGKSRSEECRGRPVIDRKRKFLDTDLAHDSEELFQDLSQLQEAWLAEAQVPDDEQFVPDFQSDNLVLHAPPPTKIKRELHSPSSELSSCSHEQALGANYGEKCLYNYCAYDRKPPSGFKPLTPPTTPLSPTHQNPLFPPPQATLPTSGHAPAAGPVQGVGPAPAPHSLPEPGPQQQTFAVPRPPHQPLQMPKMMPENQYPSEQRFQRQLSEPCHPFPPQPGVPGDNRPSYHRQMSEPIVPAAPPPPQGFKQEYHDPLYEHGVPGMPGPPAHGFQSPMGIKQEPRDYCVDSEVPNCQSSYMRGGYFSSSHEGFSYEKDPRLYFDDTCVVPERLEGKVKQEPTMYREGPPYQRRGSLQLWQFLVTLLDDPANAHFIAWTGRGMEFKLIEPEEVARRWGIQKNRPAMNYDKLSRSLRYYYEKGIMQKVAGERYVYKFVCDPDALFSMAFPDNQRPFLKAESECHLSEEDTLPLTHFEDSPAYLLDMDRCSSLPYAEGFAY
Procedure, shortened: as §1

HSF1 = HSF1 (Homo sapiens, UniProt Q00613 1-529); conditions: protein: recombinant; tags: N-terminal GST; chain copies: 3; dsDNA, one strand shown
Sequence of HSF1 (Q00613 whole entry): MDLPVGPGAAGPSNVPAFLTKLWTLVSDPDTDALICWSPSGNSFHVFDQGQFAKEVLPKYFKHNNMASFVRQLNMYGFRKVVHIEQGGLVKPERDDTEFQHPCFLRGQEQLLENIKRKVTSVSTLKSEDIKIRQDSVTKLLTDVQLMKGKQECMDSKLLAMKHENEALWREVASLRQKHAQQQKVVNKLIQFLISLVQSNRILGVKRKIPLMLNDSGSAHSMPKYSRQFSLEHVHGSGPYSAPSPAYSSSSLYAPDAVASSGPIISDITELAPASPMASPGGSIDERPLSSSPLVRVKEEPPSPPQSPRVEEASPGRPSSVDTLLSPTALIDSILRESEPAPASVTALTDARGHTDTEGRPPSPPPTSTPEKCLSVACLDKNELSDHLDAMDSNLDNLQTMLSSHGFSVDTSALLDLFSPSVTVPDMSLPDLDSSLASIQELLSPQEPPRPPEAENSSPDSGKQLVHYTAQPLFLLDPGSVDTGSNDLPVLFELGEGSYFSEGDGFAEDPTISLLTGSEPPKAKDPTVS
Procedure, shortened: as §1

SPIC = biological target: T4, SPIC (Homo sapiens, UniProt Q8N5J4 1-248); conditions: protein: recombinant; tags: N-terminal GST; dsDNA, one strand shown
T4 sequence: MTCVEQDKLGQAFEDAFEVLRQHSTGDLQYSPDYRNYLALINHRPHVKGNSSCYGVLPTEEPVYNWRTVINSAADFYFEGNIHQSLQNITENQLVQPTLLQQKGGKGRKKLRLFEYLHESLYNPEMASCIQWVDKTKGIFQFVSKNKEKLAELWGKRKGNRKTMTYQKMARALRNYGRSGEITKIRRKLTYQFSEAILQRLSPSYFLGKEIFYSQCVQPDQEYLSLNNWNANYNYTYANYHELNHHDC
Procedure, shortened: as §1

ELF4 = ELF4 (Homo sapiens, UniProt Q99607 1-663); conditions: protein: recombinant; tags: N-terminal GST; dsDNA, one strand shown
Sequence of ELF4 (Q99607 whole entry): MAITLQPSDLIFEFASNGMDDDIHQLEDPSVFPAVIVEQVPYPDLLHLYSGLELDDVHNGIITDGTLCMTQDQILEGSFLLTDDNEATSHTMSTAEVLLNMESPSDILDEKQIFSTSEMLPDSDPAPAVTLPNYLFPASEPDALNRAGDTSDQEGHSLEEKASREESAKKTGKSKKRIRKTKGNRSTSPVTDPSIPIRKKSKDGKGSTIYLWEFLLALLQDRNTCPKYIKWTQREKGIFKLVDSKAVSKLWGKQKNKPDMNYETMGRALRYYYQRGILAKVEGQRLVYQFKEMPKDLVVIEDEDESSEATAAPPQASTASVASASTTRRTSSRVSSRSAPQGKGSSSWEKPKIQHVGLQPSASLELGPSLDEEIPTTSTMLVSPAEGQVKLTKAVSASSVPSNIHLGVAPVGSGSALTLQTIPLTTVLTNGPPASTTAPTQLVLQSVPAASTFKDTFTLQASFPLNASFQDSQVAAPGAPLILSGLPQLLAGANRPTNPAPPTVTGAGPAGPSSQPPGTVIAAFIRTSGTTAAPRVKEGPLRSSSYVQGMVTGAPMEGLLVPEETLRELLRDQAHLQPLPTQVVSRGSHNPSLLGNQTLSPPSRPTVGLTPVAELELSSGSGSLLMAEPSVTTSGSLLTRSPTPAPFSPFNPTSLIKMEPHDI
Procedure, shortened: as §1

ELK4 = biological target: T5, ELK4 (Homo sapiens, UniProt P28324-2 1-405); conditions: protein: recombinant; tags: N-terminal GST; dsDNA, one strand shown
T5 sequence: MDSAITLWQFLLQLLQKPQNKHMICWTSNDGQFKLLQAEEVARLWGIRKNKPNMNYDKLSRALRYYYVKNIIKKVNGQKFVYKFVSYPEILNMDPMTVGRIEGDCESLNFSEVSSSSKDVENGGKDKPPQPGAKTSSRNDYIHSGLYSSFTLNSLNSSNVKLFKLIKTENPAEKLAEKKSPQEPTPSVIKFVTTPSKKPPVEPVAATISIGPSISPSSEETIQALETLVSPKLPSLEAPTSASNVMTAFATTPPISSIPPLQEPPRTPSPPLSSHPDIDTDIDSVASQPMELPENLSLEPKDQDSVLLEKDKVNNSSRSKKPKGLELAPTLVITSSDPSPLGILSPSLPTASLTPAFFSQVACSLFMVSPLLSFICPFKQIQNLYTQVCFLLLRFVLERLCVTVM
Procedure, shortened: as §1

ETV2 = biological target: T6, ETV2 (Homo sapiens, UniProt O00321 1-342); conditions: protein: recombinant; tags: N-terminal GST; dsDNA, one strand shown
T6 sequence: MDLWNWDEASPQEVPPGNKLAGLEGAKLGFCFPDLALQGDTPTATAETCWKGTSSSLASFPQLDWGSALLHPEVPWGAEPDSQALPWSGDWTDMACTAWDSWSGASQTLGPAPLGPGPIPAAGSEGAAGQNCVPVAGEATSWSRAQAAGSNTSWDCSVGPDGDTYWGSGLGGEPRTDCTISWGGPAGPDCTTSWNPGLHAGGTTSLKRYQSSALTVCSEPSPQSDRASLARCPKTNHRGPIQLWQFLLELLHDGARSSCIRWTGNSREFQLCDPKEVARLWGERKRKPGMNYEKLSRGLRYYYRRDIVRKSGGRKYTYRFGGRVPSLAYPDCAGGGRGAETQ
Procedure, shortened: as §1

CRX = CRX (Homo sapiens, UniProt O43186 1-299); conditions: protein: recombinant; tags: N-terminal GST; dsDNA, one strand shown
Sequence of CRX (O43186 whole entry): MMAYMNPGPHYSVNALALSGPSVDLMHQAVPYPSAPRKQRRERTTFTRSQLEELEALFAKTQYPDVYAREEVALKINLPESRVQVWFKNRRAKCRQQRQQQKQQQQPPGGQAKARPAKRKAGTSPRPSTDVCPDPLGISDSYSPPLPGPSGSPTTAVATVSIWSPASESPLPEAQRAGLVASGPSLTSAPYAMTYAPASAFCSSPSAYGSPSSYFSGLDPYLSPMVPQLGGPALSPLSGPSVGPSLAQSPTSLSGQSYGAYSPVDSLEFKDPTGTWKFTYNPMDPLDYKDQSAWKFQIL
Procedure, shortened: as §1

ETV1 = ETV1 (Homo sapiens, UniProt P50549 1-477); conditions: protein: recombinant; tags: N-terminal GST; dsDNA, one strand shown
Sequence of ETV1 (P50549 whole entry): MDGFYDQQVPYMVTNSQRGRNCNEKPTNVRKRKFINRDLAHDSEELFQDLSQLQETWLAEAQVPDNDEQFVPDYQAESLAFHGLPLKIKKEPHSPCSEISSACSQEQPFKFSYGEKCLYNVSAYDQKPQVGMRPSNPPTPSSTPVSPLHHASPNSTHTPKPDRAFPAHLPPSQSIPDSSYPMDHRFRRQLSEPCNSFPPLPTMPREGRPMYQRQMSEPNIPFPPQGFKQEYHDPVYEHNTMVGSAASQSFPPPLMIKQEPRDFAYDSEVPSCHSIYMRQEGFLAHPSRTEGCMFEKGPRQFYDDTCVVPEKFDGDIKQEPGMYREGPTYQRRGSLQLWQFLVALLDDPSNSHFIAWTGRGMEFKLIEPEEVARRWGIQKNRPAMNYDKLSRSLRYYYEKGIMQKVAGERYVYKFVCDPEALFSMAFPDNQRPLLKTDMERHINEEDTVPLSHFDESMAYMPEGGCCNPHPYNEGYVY
Procedure, shortened: as §1

GAAAGA
binding signal (FLI1): 1.01 fold enrichment (6-mer frequency, TF over GST control) | binding signal (ERG): 1.02 fold enrichment (6-mer frequency, TF over GST control) | binding signal (ELF1): 1.08 fold enrichment (6-mer frequency, TF over GST control) | binding signal (EHF): 1.01 fold enrichment (6-mer frequency, TF over GST control) | binding signal (SPI1): 1.14 fold enrichment (6-mer frequency, TF over GST control) | binding signal (SPIB): 1.02 fold enrichment (6-mer frequency, TF over GST control) | binding signal (ETV5): 1.04 fold enrichment (6-mer frequency, TF over GST control) | binding signal (HSF1): 1.4 fold enrichment (6-mer frequency, TF over GST control) | binding signal (SPIC): 1.05 fold enrichment (6-mer frequency, TF over GST control) | binding signal (ELF4): 1.07 fold enrichment (6-mer frequency, TF over GST control) | binding signal (ELK4): 1.01 fold enrichment (6-mer frequency, TF over GST control) | binding signal (ETV2): 1.07 fold enrichment (6-mer frequency, TF over GST control) | binding signal (CRX): 1.01 fold enrichment (6-mer frequency, TF over GST control) | binding signal (ETV1): 1.03 fold enrichment (6-mer frequency, TF over GST control)
